This note sets out measurements from PubChem BioAssay (NCATS).

Test [1] deals with Lysosomal acid glucosylceramidase (Homo sapiens) (UniProt P04062). The test can be described thus: Glucocerebrosidase-p2 (AID 348; in the data active means potency below about 10 µM; further: potency means the concentration at half of the fitted maximal effect). The note with it: purified GBA, blue fluorogenic substrate, 40 min. The method, boiled down:
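Compounds titrated from 0.6 nM upwards against 0.2 nM enzyme in pH 5.9 citric acid/KH2PO4, taurocholate, tween-20; blue fluorogenic substrate 80 uM, 40 min room temperature, stopped and read Ex 365/Em 440 for AC50.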

A short description of test [2]: AP1 Signaling Pathway (AID 357).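 Further: ME-180 reporter cells stimulated with EGF at its EC50 level; on the % scale 0 is the no-effect control and ±100 the full control effect.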 As to conditions: ME-180 AP-1-bla reporter, EGF-induced, beta-lactamase ratio, 5 h; at 7.69 µM (top of the series) unless noted. The method, boiled down: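 AP-1-bla ME-180 cells, Opti-MEM + 0.5% dialyzed FBS, plated overnight 37 °C. Cpd titration + EC50 EGF, 5 h 37 °C. CCF4 2.5 h RT; ex 405, em 460/530 ratio → %activity, AC50.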
In test [3] the target is Cytochrome P450 1A2 (Homo sapiens) (UniProt P05177). The test can be described thus: p450-cyp1a2 (AID 410; calls by dose curve;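 further: -100% = full effect of reference inhibitor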). As to conditions: recombinant CYP1A2, luciferin-ME demethylation, luminescence; series mostly up to 11.4 µM. The method, boiled down:
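Human CYP1A2 (20nM) demethylated Luciferin-ME at its Km (100uM) in 100mM KPO4. After 10 min compound preincubation, NADPH regeneration ran the reaction 60 min at room temperature. Luciferin was read by luminescence, normalized to 57 uM furafylline.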

Test [4] can be described thus: NFAT Signaling Pathway (AID 444).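 Further: carbachol stimulus at about its EC50 of 1 µM final; on the % scale 0 is the no-effect control and ±100 the full control effect.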 As to conditions: Jurkat NFAT-bla M1, carbachol, beta-lactamase ratio, 5 h; at 7.69 µM (top of the series) unless noted. The method, boiled down: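 Jurkat cells with NFAT-driven β-lactamase reporter and co-expressed M1 receptor, stimulated with carbachol (final 1 uM, ~EC50), compound titration, 5 h at 37 °C. CCF4 loaded 1 h at RT; 460/530 nm ratio gave %activity and AC50.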

The target in test [5] is Glucocorticoid receptor (Homo sapiens) (UniProt P04150). The test can be described thus: GR-GFP Redistribution (AID 450;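 active means compounds whose dose series gives a full or clear partial fitted curve of increased nuclear translocation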; further: potency means the concentration at half of the fitted maximal effect). The note with it: U2OS GR-GFP nuclear translocation, laser cytometry, 2 h.
Sequence of Glucocorticoid receptor (Homo sapiens) (P04150 whole entry, looked up): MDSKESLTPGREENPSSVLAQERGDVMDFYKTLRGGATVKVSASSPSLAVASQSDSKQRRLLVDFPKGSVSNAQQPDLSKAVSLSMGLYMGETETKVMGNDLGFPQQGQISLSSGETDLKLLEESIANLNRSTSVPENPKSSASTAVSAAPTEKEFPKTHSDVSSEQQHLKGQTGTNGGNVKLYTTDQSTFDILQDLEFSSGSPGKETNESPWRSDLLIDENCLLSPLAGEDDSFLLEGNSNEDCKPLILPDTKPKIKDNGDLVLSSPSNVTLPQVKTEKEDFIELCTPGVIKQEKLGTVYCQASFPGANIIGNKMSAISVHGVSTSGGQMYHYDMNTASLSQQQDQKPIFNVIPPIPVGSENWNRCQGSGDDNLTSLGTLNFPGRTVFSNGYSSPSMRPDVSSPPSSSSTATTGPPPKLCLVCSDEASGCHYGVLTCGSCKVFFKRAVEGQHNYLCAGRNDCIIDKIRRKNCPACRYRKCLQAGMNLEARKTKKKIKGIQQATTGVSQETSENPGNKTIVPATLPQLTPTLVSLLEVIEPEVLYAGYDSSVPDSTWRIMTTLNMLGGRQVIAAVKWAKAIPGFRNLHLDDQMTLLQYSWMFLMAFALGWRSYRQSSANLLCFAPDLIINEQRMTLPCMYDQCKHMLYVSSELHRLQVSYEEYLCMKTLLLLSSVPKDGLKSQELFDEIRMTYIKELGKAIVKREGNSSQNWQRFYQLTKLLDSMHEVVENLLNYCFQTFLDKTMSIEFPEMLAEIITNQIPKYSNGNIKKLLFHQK
Test [6] shares this target. The test can be described thus: GR-EFC Redistribution (AID 451; calls by dose curve; further: potency means the concentration at half of the fitted maximal effect). As to conditions: CHO-K1 GR-EFC translocation, beta-gal luminescence, 2 h. The method, boiled down:
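CHO-K1 cells expressing nuclear EA and GR-ED fragments of b-gal; compounds titrated up to 46 uM final, 2 h at 37 C. GR nuclear translocation read as complemented b-gal luminescence after 1 h RT detection.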

In test [7] the target is Mitogen-activated protein kinase 10 (Mus musculus) (UniProt Q61831). The test can be described thus: JNK3 AlphaScreen Assay (AID 530).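 Further: kinase came from lysate of stimulated human HepG2 cells; signal reports phosphorylation of biotinylated GST-cJun 1-79 at Ser73 with 10 µM ATP; on the % scale 0 is the no-effect control and ±100 the full control effect.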 The note with it: JNK3 lysate, c-Jun phosphorylation; series mostly up to 11.4 µM. The method, boiled down: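 qHTS format: compounds tested as titrations against IL-1beta/TNF-alpha-activated HepG2 lysate JNK3 with biotin-GST-cJun substrate and 10 uM ATP at room temperature. Loss of anti-phospho-cJun AlphaScreen signal indicates inhibition.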
For orientation: In Alpha technology, singlet oxygen from a donor bead excites a nearby acceptor bead.

Test [8] deals with 3',5'-cyclic-AMP phosphodiesterase 4B (Homo sapiens) (UniProt Q07343). The test can be described thus: qHTS Assay for Inhibitors of PDE-IV (AID 607; active means well fitted activation curve with a large enough effect in the main read-out, with a control signal flat, not every such curve was filed as active; further: % of control where 0% means no effect). As to conditions: HEK293 ACTOne CNG channel cells, membrane potential fluorescence; series mostly up to 22.9 µM. The method, boiled down:
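Cell-based read-out of cAMP via a modified cyclic nucleotide-gated channel and membrane potential dye (535/590 nm) in HEK293 cells expressing PDE4 endogenously. Compounds tested up to 22.9 uM final; 100 uM RO 20-1724 reference.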
For orientation: Quantitative high-throughput screening tests each substance at several concentrations.

Test [9] addresses Cytochrome P450 3A4 (Homo sapiens) (UniProt P08684). The test can be described thus: qHTS Assay for Inhibitors and Substrates of Cytochrome P450 3A4 (AID 884; active means well fitted inhibition curve with a large enough effect; further: potency means the concentration at half of the fitted maximal effect; nearly all actives have a fitted effect of over 50% in size). As to conditions: recombinant CYP3A4, Luciferin-PPXE luminescence; series mostly up to 57.1 µM. The method, boiled down:
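20 nM human CYP3A4 with 25 uM Luciferin-PPXE (at KM) in 200 mM KPO4, preincubated 10 min with compound; NADPH regeneration started a 60 min RT reaction. Luciferin detected by luminescence, normalized to 57 uM ketoconazole as full inhibition.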

The target in test [10] is Cytochrome P450 2C9 (Homo sapiens) (UniProt P11712). The test can be described thus: qHTS Assay for Inhibitors and Substrates of Cytochrome P450 2C9 (AID 883; active means well fitted inhibition curve with a large enough effect; further: on the % scale 0 is the no-effect control and ±100 the full control effect; nearly all actives have a fitted effect of over 60% in size). The note with it: recombinant CYP2C9, luciferin-H luminescence, 60 min; series mostly up to 11.4 µM. The method, boiled down:
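Signal: luciferase luminescence reporting luciferin produced by CYP2C9. Conditions: 10nM enzyme, Luciferin-H 100uM at KM, 25mM KPO4, 37C, 60 min NADPH-driven reaction. Reference: 57uM sulphaphenazole as 100% inhibition.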

Test [11] can be described thus: qHTS Assay for Identification of Small Molecule Agonists for Hypoxia Response Element Signaling Pathway (AID 914; active means well fitted activation curve with a large enough effect in the signal ratio, with a control signal flat, not every such curve was filed as active; the % refers to the signal ratio; further: % of control where 0% means no effect). The note with it: ME-180 (cervical carcinoma) HRE-bla reporter, beta-lactamase ratio, CoCl2, 17 h; activation: stronger effect = higher value. The method, boiled down: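 HRE-bla ME-180 cells with beta-lactamase reporter under hypoxia response element, compounds with EC50 CoCl2 for 17 hours at 37 C. CCF4 substrate, 460nm/530nm emission ratio gave %Activity; AC50 from titration series.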

Values without a mark were called inactive. Records with an inconclusive call do not appear. Activity calls are given as the source filed them. Unless noted, the call rests on the fitted dose curve; in most records, active means well fitted curve in either direction with a large enough effect (not every such curve was filed as active); inconclusive means small, poorly fitted or top-dose-only effect, or another doubt; inactive means flat fitted curve, though single readings scatter. A value given as a limit tells only on which side of the number the result lay.

Sequence of Cytochrome P450 1A2 (Homo sapiens) (P05177 whole entry, looked up): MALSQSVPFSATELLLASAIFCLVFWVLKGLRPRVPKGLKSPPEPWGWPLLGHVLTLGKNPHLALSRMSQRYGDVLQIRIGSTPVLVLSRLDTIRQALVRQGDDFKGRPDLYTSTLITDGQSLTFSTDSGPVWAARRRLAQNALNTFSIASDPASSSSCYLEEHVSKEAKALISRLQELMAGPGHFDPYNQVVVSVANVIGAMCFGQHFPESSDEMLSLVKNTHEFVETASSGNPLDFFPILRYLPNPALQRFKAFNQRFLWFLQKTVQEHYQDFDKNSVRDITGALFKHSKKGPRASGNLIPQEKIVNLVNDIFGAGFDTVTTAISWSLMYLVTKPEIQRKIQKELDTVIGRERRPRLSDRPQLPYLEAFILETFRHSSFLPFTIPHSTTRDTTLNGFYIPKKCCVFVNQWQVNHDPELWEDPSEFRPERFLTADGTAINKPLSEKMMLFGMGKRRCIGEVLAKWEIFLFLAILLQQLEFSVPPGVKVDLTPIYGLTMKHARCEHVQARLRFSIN
Sequence of Lysosomal acid glucosylceramidase (Homo sapiens) (P04062 whole entry, looked up): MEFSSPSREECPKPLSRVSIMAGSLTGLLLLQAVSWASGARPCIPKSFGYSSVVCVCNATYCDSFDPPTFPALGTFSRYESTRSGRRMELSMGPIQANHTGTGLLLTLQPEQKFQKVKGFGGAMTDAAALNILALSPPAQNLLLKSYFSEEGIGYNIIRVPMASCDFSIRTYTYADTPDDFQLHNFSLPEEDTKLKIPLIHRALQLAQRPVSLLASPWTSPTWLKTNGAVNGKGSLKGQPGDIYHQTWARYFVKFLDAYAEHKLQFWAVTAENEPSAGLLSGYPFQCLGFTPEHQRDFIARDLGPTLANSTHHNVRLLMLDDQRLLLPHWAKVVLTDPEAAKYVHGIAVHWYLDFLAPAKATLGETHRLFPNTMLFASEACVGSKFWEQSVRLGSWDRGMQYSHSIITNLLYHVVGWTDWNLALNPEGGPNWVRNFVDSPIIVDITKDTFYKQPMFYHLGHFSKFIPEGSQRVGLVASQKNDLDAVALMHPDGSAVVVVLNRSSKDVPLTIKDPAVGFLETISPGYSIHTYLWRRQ
Sequence of 3',5'-cyclic-AMP phosphodiesterase 4B (Homo sapiens) (Q07343 whole entry, looked up): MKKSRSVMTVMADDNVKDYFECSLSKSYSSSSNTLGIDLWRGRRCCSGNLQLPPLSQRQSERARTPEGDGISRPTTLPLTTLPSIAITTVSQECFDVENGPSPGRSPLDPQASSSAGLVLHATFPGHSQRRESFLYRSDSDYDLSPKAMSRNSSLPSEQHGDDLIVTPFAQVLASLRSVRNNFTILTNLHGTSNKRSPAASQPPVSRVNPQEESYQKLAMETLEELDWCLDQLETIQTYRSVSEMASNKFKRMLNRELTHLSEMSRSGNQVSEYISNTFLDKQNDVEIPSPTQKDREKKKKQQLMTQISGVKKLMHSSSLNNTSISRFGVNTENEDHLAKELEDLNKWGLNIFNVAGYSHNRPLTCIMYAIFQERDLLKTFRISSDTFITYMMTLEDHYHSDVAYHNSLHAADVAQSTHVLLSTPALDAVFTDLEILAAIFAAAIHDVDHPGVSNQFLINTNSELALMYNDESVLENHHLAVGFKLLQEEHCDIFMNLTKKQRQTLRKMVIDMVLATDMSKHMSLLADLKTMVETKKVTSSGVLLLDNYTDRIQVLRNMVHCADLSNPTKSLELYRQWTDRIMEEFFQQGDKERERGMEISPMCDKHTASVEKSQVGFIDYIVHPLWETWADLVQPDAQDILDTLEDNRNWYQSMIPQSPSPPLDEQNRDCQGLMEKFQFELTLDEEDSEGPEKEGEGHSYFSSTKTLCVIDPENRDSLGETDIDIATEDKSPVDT
Sequence of Cytochrome P450 2C9 (Homo sapiens) (P11712 whole entry, looked up): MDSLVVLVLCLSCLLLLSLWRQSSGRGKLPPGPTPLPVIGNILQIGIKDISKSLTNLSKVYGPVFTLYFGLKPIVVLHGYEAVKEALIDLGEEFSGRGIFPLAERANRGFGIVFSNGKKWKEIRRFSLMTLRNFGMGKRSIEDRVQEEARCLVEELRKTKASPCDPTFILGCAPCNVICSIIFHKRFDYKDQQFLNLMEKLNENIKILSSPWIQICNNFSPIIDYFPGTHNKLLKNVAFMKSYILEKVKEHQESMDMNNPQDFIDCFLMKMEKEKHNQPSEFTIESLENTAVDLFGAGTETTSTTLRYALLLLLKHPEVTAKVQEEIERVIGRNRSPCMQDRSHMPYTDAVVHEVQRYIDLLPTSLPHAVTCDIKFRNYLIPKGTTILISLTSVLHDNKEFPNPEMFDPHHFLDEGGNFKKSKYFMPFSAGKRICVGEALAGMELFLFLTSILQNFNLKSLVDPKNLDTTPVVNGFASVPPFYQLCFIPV
Sequence of Cytochrome P450 3A4 (Homo sapiens) (P08684 whole entry, looked up): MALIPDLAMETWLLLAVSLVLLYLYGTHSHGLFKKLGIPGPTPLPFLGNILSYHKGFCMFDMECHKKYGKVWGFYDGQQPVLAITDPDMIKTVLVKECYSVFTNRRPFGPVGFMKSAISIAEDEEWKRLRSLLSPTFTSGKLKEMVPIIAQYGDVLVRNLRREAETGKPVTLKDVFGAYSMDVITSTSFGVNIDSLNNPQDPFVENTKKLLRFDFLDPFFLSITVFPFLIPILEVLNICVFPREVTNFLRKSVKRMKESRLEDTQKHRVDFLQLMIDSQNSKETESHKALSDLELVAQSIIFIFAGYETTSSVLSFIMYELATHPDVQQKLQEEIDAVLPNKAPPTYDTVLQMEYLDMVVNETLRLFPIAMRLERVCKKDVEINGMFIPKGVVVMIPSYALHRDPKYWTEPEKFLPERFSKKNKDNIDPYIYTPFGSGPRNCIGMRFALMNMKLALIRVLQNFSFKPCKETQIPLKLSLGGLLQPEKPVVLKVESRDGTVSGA

Take `Cc1ccc(C)c(C(=N)c2ccccc2Cc2ccccc2)c1`: the Potency was > 11.4 µM in [1], > 46 µM in test [5], > 9.22 µM in test [6] and 3.98 µM (active) in test [9]. Further, the results for the activity change, negative = inhibition in test [2], in test [3] and in test [4] were 1.26%, -6.8% [at 2.29 µM] and -12.9%, respectively. Also, the Potency result in test [7] and in test [8] was “inactive” in each case.
Regarding `CC(=O)N[C@@H]1CONC1=O`, the Potency in test [1] was > 11.4 µM; in [5] it was > 46 µM; in test [6], > 9.22 µM. The activity change, negative = inhibition in test [2] is 10.9%; in test [4], 5.02%. Further, the Potency entry in test [3], in [7] and in [8] was “inactive” in each case.
With `NC(N)=NC(N)=Nc1ccc(S(N)(=O)=O)cc1`, the results for the Potency in [1], in test [5] and in test [6] were > 11.4 µM, > 46 µM and > 9.22 µM, respectively. Moreover, the activity change, negative = inhibition is 3.63% in test [2] and 3.86% in test [4]. The Potency entry in test [3], in test [7] and in test [8] was “inactive” in each case.
As for `c1c[nH]c(CN2CCOCC2)n1`, the values for the Potency in test [1], in [5] and in test [6] were > 11.4 µM, > 46 µM and > 9.22 µM, respectively. The activity change, negative = inhibition in [2] is 6.52%; in test [4], 6.99%. The Potency entry in test [3], in [7] and in test [8] was “inactive” throughout.
On to `O=C(O)CSc1nc2ccccc2[nH]1`, for which the Potency in test [1] is > 11.4 µM; in test [5] it was > 46 µM; in [6] it was > 9.22 µM. The results for the activity change, negative = inhibition in test [2] and in [4] were 3.97% and -2.37%, respectively. The Potency entry in test [3], in test [7] and in test [8] was “inactive” in each case.
As to `CC(C)(N)CO[C@H]1C[C@H]2CC[C@@]1(C)C2(C)C`, the figures for the Potency in test [1], in test [5] and in test [6] were > 11.4 µM, > 46 µM and > 9.22 µM, respectively. Further, the activity change, negative = inhibition in [2] is 4.93%; in [4], 3.38%. Moreover, the Potency entry in test [3], in [7] and in test [8] was “inactive” in each case.
On to `N[C@@](CCc1ccccc1)(C(=O)O)c1ccccc1`, for which the Potency is > 11.4 µM in test [1], > 46 µM in test [5] and > 9.22 µM in test [6]. Moreover, the activity change, negative = inhibition in test [2] is 4.96%; in [4] it was 3.42%. Besides, the Potency entry in [3], in test [7] and in test [8] was “inactive” in each case.
For the compound `NC([N-]/N=C/c1ccccn1)=[S]=[Fe].O=S(=O)(O)O`, the Potency in test [1] is > 11.4 µM; in test [5], > 46 µM; in test [6], > 9.22 µM. Moreover, the activity change, negative = inhibition in test [2] was 8.56%; in test [3] it was 15.8% [at 2.29 µM]; in [4], -1.69%. The Potency entry in [7] and in test [8] was “inactive” each time.
Turning to `C/C(C[n+]1ccccc1)=N\N=C(N)N`, the Potency was > 11.4 µM in [1], > 46 µM in test [5] and > 9.22 µM in test [6]. The results for the activity change, negative = inhibition in test [2] and in test [4] were 1.19% and -14.3%, respectively. Also, the Potency entry in test [3], in [7], in test [8] and in test [10] was “inactive” in each case. For the same compound, the activation in test [11] is 3.43%.
